Values joined by “and” are separate entries in the source; they are usually repeats but may differ in a detail not shown here. Equal entries are not always repeated. Screen size: about 5,500 compounds; about 2,000 (36%) were called active. Not shown: some 18% with an inconclusive outcome. Rule as the data show it: active = normalized growth mostly below about 0.91 (no sharp cut-off); inconclusive = no clear call, values can overlap the other calls; inactive = mostly above about 0.92. This is one part of the list.
Assay: chemical genetic growth profiling, strain panel (AID 1159580);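 also: tested at 20 µM; growth read once vehicle control cultures reached saturation at 30 °C; 1 = growth at the plate median or of vehicle wells; lower values mean less growth of the strain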
Conditions: S. cerevisiae deletion strains, growth OD

Measured: normalized growth

CCCCCCCCC(=O)NCc1ccc(O)c(OC)c1
inactive: locus YAL013W, strain DEP1, stronger effect = lower value 0.99 | locus YAL021C, strain ccr4, stronger effect = lower value 0.996 | locus YAL026C, strain drs2, stronger effect = lower value 1.01 | locus YAL030W, strain snc1, stronger effect = lower value 1 | locus YAL040C, strain CLN3, stronger effect = lower value 0.982 | locus YBL061C, strain skt5, stronger effect = lower value 1.01 | locus YBR009C, strain hhf1, stronger effect = lower value 0.987 | locus YBR021W, strain FUR4, stronger effect = lower value 0.958 | locus YBR023C, strain chs3, stronger effect = lower value 0.989 | locus YBR171W, strain sec66, stronger effect = lower value 0.983 | locus YBR229C, strain ROT2, stronger effect = lower value 0.988 | locus YBR231C, strain swc5, stronger effect = lower value 0.995 | locus YBR279W, strain paf1, stronger effect = lower value 1.01 | locus YCL011C, strain gbp2, stronger effect = lower value 0.981 | locus YCL016C, strain dcc1, stronger effect = lower value 0.984 | locus YCL029C, strain bik1, stronger effect = lower value 0.989 | locus YCL061C, strain MRC1 (second series), stronger effect = lower value 0.994 | locus YCL061C, strain MRC1, stronger effect = lower value 1 | locus YCL069W, strain vba3, stronger effect = lower value 0.979 | locus YCR088W, strain abp1, stronger effect = lower value 0.975 | locus YDL005C, strain med2, stronger effect = lower value 0.995 | locus YDL035C, strain GPR1, stronger effect = lower value 0.981 | locus YDL040C, strain nat1, stronger effect = lower value 1 | locus YDL074C, strain BRE1, stronger effect = lower value 0.981 | locus YDL101C, strain DUN1, stronger effect = lower value 0.976 | locus YDL134C, strain PPH21, stronger effect = lower value 0.976 | locus YDL185W, strain tfp1, stronger effect = lower value 0.991 | locus YDL192W, strain arf1, stronger effect = lower value 0.989 | locus YDR001C, strain nth1, stronger effect = lower value 0.988 | locus YDR069C, strain doa4, stronger effect = lower value 1 | locus YDR101C, strain arx1, stronger effect = lower value 0.98 | locus YDR137W, strain rgp1, stronger effect = lower value 1.03 | locus YDR150W, strain NUM1, stronger effect = lower value 0.989 | locus YDR159W, strain sac3, stronger effect = lower value 1.07 | locus YDR162C, strain NBP2, stronger effect = lower value 1.01 | locus YDR195W, strain ref2 1.04 | locus YDR297W, strain sur2, stronger effect = lower value 1 | locus YDR318W, strain mcm21, stronger effect = lower value 0.965 | locus YDR334W, strain swr1, stronger effect = lower value 0.997 | locus YDR335W, strain msn5, stronger effect = lower value 1.01 | locus YDR363W, strain ESC2, stronger effect = lower value 0.988 | locus YDR388W, stronger effect = lower value 0.981 | locus YDR392W, strain spt3, stronger effect = lower value 0.805 | locus YDR502C, strain sam2, stronger effect = lower value 0.978 | locus YEL003W, strain gim4, stronger effect = lower value 0.985 | locus YEL037C, strain rad23, stronger effect = lower value 0.982 | locus YEL061C, strain CIN8 (second series), stronger effect = lower value 0.982 | locus YEL061C, strain CIN8, stronger effect = lower value 0.998 | locus YER002W, strain NOP16, stronger effect = lower value 0.986 | locus YER015W, strain faa2, stronger effect = lower value 1.01 | locus YER016W, strain bim1, stronger effect = lower value 1.01 | locus YER110C, stronger effect = lower value 0.981 | locus YER111C, strain swi4, stronger effect = lower value 0.991 | locus YER155C, strain BEM2 (second series), stronger effect = lower value 0.964 | locus YER155C, strain BEM2, stronger effect = lower value 0.985 | locus YER167W, strain BCK2, stronger effect = lower value 0.978 | locus YFR010W, strain ubp6, stronger effect = lower value 1.02 | locus YGL078C, strain dbp3, stronger effect = lower value 0.992 | locus YGL086W, strain mad1, stronger effect = lower value 0.967 | locus YGL167C, strain pmr1, stronger effect = lower value 1 | locus YGL173C, strain kem1, stronger effect = lower value 1.01 | locus YGL227W, strain vid30, stronger effect = lower value 0.971 | locus YGL240W, strain doc1, stronger effect = lower value 0.994 | locus YGL248W, strain PDE1, stronger effect = lower value 0.981 | locus YGL253W, strain hxk2, stronger effect = lower value 1.03 | locus YGR078C, strain PAC10, stronger effect = lower value 1.01 and 1 | locus YGR135W, strain pre9, stronger effect = lower value 0.987 | locus YGR229C, strain SMI1, stronger effect = lower value 1 | locus YGR252W, strain gcn5, stronger effect = lower value 0.872 | locus YHR013C, strain ard1, stronger effect = lower value 0.992 | locus YHR027C, strain rpn1, stronger effect = lower value 1.02 | locus YHR030C, strain SLT2, stronger effect = lower value 0.988 and 1.01 | locus YHR079C, strain IRE1 (second series), stronger effect = lower value 0.985 | locus YHR079C, strain IRE1, stronger effect = lower value 0.985 | locus YHR094C, strain hxt1, stronger effect = lower value 0.979 | locus YHR129C, strain ARP1, stronger effect = lower value 0.988 | locus YHR142W, strain chs7, stronger effect = lower value 0.983 | locus YHR200W, strain rpn10, stronger effect = lower value 0.981 | locus YIL066C, strain RNR3, stronger effect = lower value 0.953 | locus YIL073C, strain SPO22, stronger effect = lower value 0.958 | locus YIL125W, strain kgd1, stronger effect = lower value 0.99 | locus YIR030C, strain dcg1, stronger effect = lower value 0.983 | locus YJL092W, strain hpr5, stronger effect = lower value 0.978 | locus YJL095W, strain BCK1 (second series), stronger effect = lower value 1 | locus YJL095W, strain BCK1, stronger effect = lower value 0.989 and 1 | locus YJL115W, strain asf1, stronger effect = lower value 0.988 | locus YJL129C, strain trk1, stronger effect = lower value 0.977 | locus YJL134W, strain LCB3, stronger effect = lower value 0.989 | locus YJL154C, strain vps35, stronger effect = lower value 0.983 | locus YJL164C, strain tpk1, stronger effect = lower value 0.972 | locus YJL166W, strain qcr8, stronger effect = lower value 0.991 | locus YJL168C, strain set2, stronger effect = lower value 0.99 | locus YJL187C, strain SWE1 (second series), stronger effect = lower value 0.978 | locus YJL187C, strain SWE1, stronger effect = lower value 1.02 | locus YJR043C, strain POL32, stronger effect = lower value 0.983 | locus YJR066W, strain TOR1, stronger effect = lower value 0.91

From PubChem BioAssay AID1159580 (chemical genetic matrix, 2015)
